Where “and” joins values, the source holds several entries; their conditions need not be identical. Equal entries are not always repeated. Inconclusive results are not listed. Calls of active or inactive are those of the source. Unless noted, the call rests on the fitted dose curve; in most records, active means well fitted curve in the direction sought with a large enough effect; inconclusive means small, poorly fitted or top-dose-only effect, or another doubt; inactive means no such curve, though single readings can be large; an effect the other way counts as inactive or inconclusive.
Key:
[1] = molecular target: Mitogen-activated protein kinase 10 (Mus musculus) (UniProt Q61831); assay: JNK3 AlphaScreen Assay (AID 530; active means well fitted curve in either direction with a large enough effect, not every such curve was filed as active;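 further: kinase came from lysate of stimulated human HepG2 cells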; further: potency means the concentration at half of the fitted maximal effect)
Outline: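 qHTS titrations with 15 min compound pre-incubation before adding ATP (10 uM final). Read-out: AlphaScreen of Ser73-phosphorylated biotin-GST-cJun using HepG2 lysate JNK3 activated by IL-1β and TNFα.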

[2] = Cell Viability - N2a (AID 540); conditions: N2a mouse neuroblastoma cell viability; activity change, negative = cytotoxicity: at 92.2 µM (top of the series);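 further: plate controls were DMSO alone for no effect and tamoxifen control for full effect; nearly all actives have a fitted effect of over 45% in size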
Outline: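 CellTiter-Glo ATP luminescence, read 20 min after reagent at room temperature, reported viability following 40 h compound treatment at 37 °C. N2a mouse neuroblastoma cells seeded 1500/well; Hill equation gave AC50.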

[3] = Cell Viability - H-4-II-E (AID 543);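 further: cells exposed to compound for 40 hours; nearly all actives have a fitted effect of over 35% in size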; further: potency means the concentration at half of the fitted maximal effect
Outline: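 CellTiter-Glo luminescence (intracellular ATP) measured after 40 h compound exposure at 37 °C in H-4-II-E rat hepatoma cells seeded at 1500/well. Values are AC50s fitted with the standard Hill equation.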

[4] = Cell Viability - SH-SY5Y (AID 544); conditions: SH-SY5Y neuroblastoma cell viability; viability change, negative = cytotoxic: at 92.2 µM (top of the series);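 further: cells exposed to compound for 40 hours; 0% = DMSO alone and -100% = 100 µM tamoxifen; nearly all actives have a fitted effect of over 55% in size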
Outline: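 Cytotoxicity measured via ATP-dependent luciferase luminescence (CellTiter-Glo) following 40 h, 37 °C exposure of 1500 SH-SY5Y cells per well. Concentration-response data were fitted with the standard Hill equation to give AC50.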

[5] = molecular target: Glucocorticoid receptor (Homo sapiens) (UniProt P04150); assay: GR-GFP Redistribution (AID 450;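 active means compounds whose dose series gives a full or clear partial fitted curve of increased nuclear translocation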; further: potency means the concentration at half of the fitted maximal effect); conditions: U2OS GR-GFP nuclear translocation, laser cytometry, 2 h
[6] = molecular target: Glucocorticoid receptor (Homo sapiens) (UniProt P04150); assay: GR-EFC Redistribution (AID 451; calls by dose curve; further: potency means the concentration at half of the fitted maximal effect); conditions: CHO-K1 GR-EFC translocation, beta-gal luminescence, 2 h
Outline: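 Translocation of GR-ED fusion to nuclear EA restores b-gal, read by luminescence after 1 h room-temperature detection. Engineered CHO-K1 biosensor cells, 1,000/well, exposed 2 h at 37 C to titrations up to 46 uM final.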

[7] = Cell Viability - NIH 3T3 (AID 541); conditions: NIH 3T3 cell viability, qHTS; activity change, negative = cytotoxicity: at 92.2 µM (top of the series);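 further: cells exposed to compound for 40 hours; nearly all actives have a fitted effect of over 25% in size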; further: potency means the concentration at half of the fitted maximal effect;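 on activity change, negative = cytotoxicity: plate controls were DMSO alone for no effect and tamoxifen positive control for full effect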
Outline: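 Intracellular ATP (CellTiter-Glo luminescence, 20 min at room temperature) measured after 40 hr compound exposure at 37 °C of 1000 NIH 3T3 mouse fibroblasts/well in complete medium; AC50 derived by Hill-equation modelling of qHTS concentration-response curves.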

[8] = Cell Viability - Renal Proximal Tubule (AID 545); conditions: renal proximal tubule cells viability, primary cells of rat origin; activity change, negative = cytotoxicity: at 91.7 µM (top of the series);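 further: cells exposed to compound for 40 hours; 0% = DMSO only and -100% = 100 µM tamoxifen; nearly all actives have a fitted effect of over 40% in size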
Outline: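 Primary rat renal proximal tubule cells (1000/well) were treated with compounds for 40 hr at 37 °C in complete medium. Intracellular ATP was measured by CellTiter-Glo luminescence, and AC50 values came from Hill-equation fits of concentration-response data.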

[9] = Cell Viability - HUV-EC-C (AID 542);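 further: cells exposed to compound for 40 hours; nearly all actives have a fitted effect of over 35% in size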; further: potency means the concentration at half of the fitted maximal effect; on activity change, negative = cytotoxicity: on the % scale 0 is the no-effect control and ±100 the full control effect
Outline: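 CellTiter-Glo luminescence measured ATP loss in HUV-EC-C cells (1000/well) after 40 hr compound exposure at 37 °C, in complete culture medium. Concentration-response data were Hill-fitted to give AC50.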

Glucocorticoid receptor (Homo sapiens), sequence (P04150 whole entry, looked up, the tested form may be a part): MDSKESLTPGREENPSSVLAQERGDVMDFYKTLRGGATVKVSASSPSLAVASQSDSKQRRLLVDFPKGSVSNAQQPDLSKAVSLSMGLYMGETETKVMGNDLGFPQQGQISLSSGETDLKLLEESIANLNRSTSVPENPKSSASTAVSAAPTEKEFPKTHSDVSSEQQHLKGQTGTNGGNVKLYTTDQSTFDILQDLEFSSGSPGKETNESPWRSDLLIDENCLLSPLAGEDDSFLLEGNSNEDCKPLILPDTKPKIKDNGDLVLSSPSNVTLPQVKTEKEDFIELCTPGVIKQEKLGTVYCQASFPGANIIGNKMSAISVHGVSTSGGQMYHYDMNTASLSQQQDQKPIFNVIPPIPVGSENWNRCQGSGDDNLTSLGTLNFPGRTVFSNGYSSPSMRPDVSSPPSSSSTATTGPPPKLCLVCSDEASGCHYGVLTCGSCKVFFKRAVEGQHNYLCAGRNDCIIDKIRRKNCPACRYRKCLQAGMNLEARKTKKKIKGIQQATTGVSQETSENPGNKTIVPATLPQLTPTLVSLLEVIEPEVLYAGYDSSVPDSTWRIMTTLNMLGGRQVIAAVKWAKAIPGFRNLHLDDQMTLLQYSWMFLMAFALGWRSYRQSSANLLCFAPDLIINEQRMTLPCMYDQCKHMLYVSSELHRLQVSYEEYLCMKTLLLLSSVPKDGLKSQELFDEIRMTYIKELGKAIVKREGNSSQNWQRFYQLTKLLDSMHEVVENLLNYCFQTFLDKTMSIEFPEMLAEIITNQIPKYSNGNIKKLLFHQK

CC(C)NCC(O)COc1cccc2ccccc12 (configuration not stated)
inactive: Potency [1] | Potency [2] | Potency [4]
active: Potency [3] 39.8 µM

C[C@@H](NC(=O)/C(C#N)=C/c1ccc(O)c(O)c1)c1ccccc1
inactive: Potency [5] > 46 µM | Potency [6] > 46 µM
active: Potency [1] 12.6 µM

COc1ccccc1CNCCCCCCNCCCCCCCCNCCCCCCNCc1ccccc1OC
inactive: Potency [5] > 46 µM | Potency [6] > 46 µM | Potency [1]

COc1cc(CNC(=O)CCCC/C=C/C(C)C)ccc1O
active: Potency [7] 5.01 µM
inactive: Potency [1] | Potency [2] | Potency [3] | activity change, negative = cytotoxicity [8] -16.6%

O=c1cc(-c2ccccc2)oc2ccccc12
inactive: Potency [1] | Potency [2] | Potency [9] | Potency [4]

CCCOC(=O)c1ccc(O)cc1
inactive: Potency [1] | Potency [2] | Potency [7] | Potency [9] | Potency [3] | Potency [4] | activity change, negative = cytotoxicity [8] -13.5% and -15.2%

CC(C)NC[C@H](O)COc1cccc2[nH]ccc12
inactive: Potency [5] > 46 µM | Potency [6] > 46 µM | Potency [1]

Cn1cc(C2=C(c3ccc(Cl)cc3Cl)C(=O)NC2=O)c2ccccc21
inactive: Potency [5] > 46 µM | Potency [6] > 46 µM | Potency [1]

COC1=C(OC)C(=O)c2ccccc2C1=O
inactive: Potency [5] > 46 µM | Potency [6] > 46 µM

S=c1[nH]c2ccccc2s1
inactive: Potency [1] | Potency [2] | Potency [9] | Potency [3] | Potency [4] | activity change, negative = cytotoxicity [8] -20.5%
active: activity change, negative = cytotoxicity [7] -146%

COc1cc(OC)c(/C=C2/C(=O)Nc3ccccc32)c(OC)c1
inactive: Potency [5] > 46 µM | Potency [6] > 46 µM | Potency [1]

CCCCN1CCC(n2c(=O)[nH]c3ccccc32)CC1
inactive: Potency [5] > 46 µM | Potency [6] > 46 µM

O=C(O)[C@@H]1C[C@@H](C(=O)O)N1
inactive: Potency [5] > 46 µM | Potency [6] > 46 µM | Potency [1]

C[C@@H](CN1CCC(Cc2ccccc2)CC1)[C@@H](O)c1ccc(O)cc1
inactive: Potency [5] > 46 µM | Potency [6] > 46 µM | Potency [1]

N=C1N=C(N)c2cc3ccccc3cc21
inactive: Potency [1]
active: activity change, negative = cytotoxicity [2] -112% | activity change, negative = cytotoxicity [7] -134% | Potency [9] 50.1 µM | Potency [3] 31.6 µM | viability change, negative = cytotoxic [4] -99% | activity change, negative = cytotoxicity [8] -85.8%

COc1ccccc1N1CCN(CCN(C(=O)c2ccc(I)cc2)c2ccccn2)CC1
inactive: Potency [5] > 46 µM | Potency [6] > 46 µM | Potency [1]

CCCCCCCC/C=C\CCCCCCCC(=O)NCCO
inactive: Potency [5] > 46 µM | Potency [6] > 46 µM | Potency [1]

CN1CCC[C@H]1c1cccnc1
inactive: Potency [1] | Potency [2] | Potency [7] | Potency [9] | Potency [3] | Potency [4] | activity change, negative = cytotoxicity [8] 3.04%
